# Compound activity (PubChem)
# BoNT-A LC inh2: blocks Botulinum neurotoxin A light chain protease; multiplex microsphere protease substrate cleavage, flow cytometry; inhibition, % at 10 µM; actives 0.17% (n = 360,000); AID 588499; further: plate controls were buffer without enzyme for full effect and enzyme alone for no effect
# Autofluor counter: counter-screen for toxin protease inhibitors: compound fluorescence; fluorescence intensity (concentration not given with the values); AID 624483; compound autofluorescence counterscreen, microsphere flow cytometry; stronger effect = higher value; actives 3.1% (n = 360,000); in the data active means fluorescence intensity above about 16000; inconclusive means no clear call, values can overlap the other calls
# DUSP3 inh: DUSP3 (human) phosphatase inhibition; actives 0.52% (n = 290,000); recombinant VHR phosphatase, pNPP absorbance; P51452; AID 1654; inhibition, % at 13.3 µM; in the data active means inhibition above about 50%
# SARS 3CLpro inh-1: SARS-CoV 3CLpro protease inhibition; recombinant SARS-CoV 3CLpro, quenched FRET peptide cleavage; inhibition, % at 6 µM; actives 0.14% (n = 290,000); P0C6X7; AID 1706; in the data active means inhibition above about 12%
# BoNT F protease: blocks Botulinum neurotoxin F light chain protease | Multiplex microsphere protease cleavage assay, flow cytometry | inhibition, % at 10 µM | actives 0.22% (n = 360,000); in the data active means inhibition above about 35%, passing the limit was not always enough; inconclusive means no clear call, values can overlap the other calls; further: plate controls were buffer without enzyme for full effect and enzyme alone for no effect
# Anthrax LF inh2: blocks Bacillus anthracis lethal factor protease | P15917 | multiplex microsphere protease cleavage assay, LF | inhibition, % at 10 µM | actives 0.12% (n = 360,000) | AID 588501; further: plate controls were buffer without enzyme for full effect and enzyme alone for no effect
# Target sequence (P15917 whole entry, looked up): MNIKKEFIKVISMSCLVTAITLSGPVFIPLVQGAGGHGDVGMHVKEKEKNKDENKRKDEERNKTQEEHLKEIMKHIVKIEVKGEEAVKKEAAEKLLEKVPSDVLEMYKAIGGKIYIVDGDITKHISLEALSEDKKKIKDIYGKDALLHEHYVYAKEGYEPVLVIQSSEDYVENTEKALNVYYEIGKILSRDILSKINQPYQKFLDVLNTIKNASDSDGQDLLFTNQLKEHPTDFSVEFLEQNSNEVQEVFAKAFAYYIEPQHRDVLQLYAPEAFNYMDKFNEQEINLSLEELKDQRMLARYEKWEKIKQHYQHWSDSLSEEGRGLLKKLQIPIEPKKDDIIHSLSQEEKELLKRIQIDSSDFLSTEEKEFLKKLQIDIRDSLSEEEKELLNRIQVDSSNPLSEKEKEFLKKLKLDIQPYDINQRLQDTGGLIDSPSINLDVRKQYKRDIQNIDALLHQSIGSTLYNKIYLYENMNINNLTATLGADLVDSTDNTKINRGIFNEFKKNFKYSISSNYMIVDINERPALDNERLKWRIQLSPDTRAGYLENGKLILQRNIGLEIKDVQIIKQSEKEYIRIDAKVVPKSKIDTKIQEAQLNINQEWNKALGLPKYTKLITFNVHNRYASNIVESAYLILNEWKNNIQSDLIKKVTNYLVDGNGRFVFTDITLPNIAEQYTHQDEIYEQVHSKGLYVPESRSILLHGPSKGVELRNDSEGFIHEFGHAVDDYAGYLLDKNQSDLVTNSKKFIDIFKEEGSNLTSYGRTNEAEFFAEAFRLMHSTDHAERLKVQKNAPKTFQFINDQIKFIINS
# SARS 3CLpro inh-2: SARS 3CLpro inhibition, confirmation assay | shares compounds with SARS 3CLpro inh-1 | QFRET protease activity assay | actives 36% (n = 380) | inhibition, % at 6 µM | AID 1879; in the data active means inhibition above about 13%
# BoNT-A LC CP1: BoNT/A light chain protease inhibition; actives 3% (n = 720); inhibition, % at 10 µM; shares compounds with BoNT F protease; multiplex microsphere protease assay, flow cytometry; in the data active means inhibition above about 32%
# BoNT-F LC CP1: inhibitors of Botulinum neurotoxin F light chain protease; 720 tested, under 10 active; multiplex microsphere protease cleavage assay, flow cytometry; shares compounds with BoNT F protease; inhibition, % at 10 µM; call rule not given here
# Anthrax LF CP1: inhibitors of Bacillus anthracis lethal factor protease; inhibition, % at 10 µM; shares compounds with BoNT F protease; 720 tested, under 10 active; multiplex microsphere protease cleavage assay, LF; call rule not given here
# Active calls of the source: *; ? = inconclusive; nt = not tested or not shown. This is a sample that favours compounds with a hit; in the whole collection about 3.9% have one here. Unless noted, no stated cut-off is given here; in the data, active means inhibition above about 30%; inconclusive means no clear call, values can overlap the other calls; inactive means below that.
SMILES,BoNT-A LC inh2,Autofluor counter,DUSP3 inh,SARS 3CLpro inh-1,BoNT F protease,Anthrax LF inh2,SARS 3CLpro inh-2,others
CCOC(=O)c1c(C)c(C(=O)OCC)n(C)c1C,2,3832,23,1,11,-5,nt,
O=C(O)/C(=C\c1ccc(F)cc1)c1ccc(-c2ccccc2)cc1,-2,4234,-29,13*,-10,4,12,
CSc1nc2nccc(-c3ccc(Cl)cc3)n2n1,0,2518,18,4,-10,-3,nt,
CCc1nc(N2CCN(C(C)=O)CC2)c2c3c(sc2n1)CC(C(C)(C)C)CC3 (configuration not stated),-2,4048,4,0,33,3,nt,
O=C1N/C(=N/S(=O)(=O)Cc2ccccc2)S/C1=C/c1ccc2c(c1)OCO2,-1,3826,26,13*,-13,-1,2,
COc1ccc(-c2cc(NCCc3ccncc3)n3ncnc3n2)cc1,0,2307,-10,2,5,1,nt,
O=C(COc1ccc(Cl)cc1)Nc1ccc2c(c1)nc1n2CCOC1,-1,6123,25,1,-2,-2,nt,
C/C(=N\N=C(/N)SC1CC(=O)N(c2cccc(Cl)c2)C1=O)c1cccs1 (configuration not stated),-2,9498,22,13*,-22,-7,2,
COC(=O)C1CCN(C(=O)CN(C)Cc2ccc(C(C)(C)C)cc2)CC1,0,3751,2,-2,36*,3,nt,BoNT-A LC CP1=2;BoNT-F LC CP1=2;Anthrax LF CP1=5
CCc1c(C)c(C#N)c2nc3ccccc3n2c1NCc1ccccn1,-1,4383,36,-2,-2,2,nt,
CCOC(=O)N1CCN(C(=O)c2ccc(C)c(S(=O)(=O)Nc3ccccc3)c2)CC1,1,3457,4,0,34*,-2,nt,BoNT-A LC CP1=0;BoNT-F LC CP1=-3;Anthrax LF CP1=1
O=C(O)c1[nH]c2ccccc2c1C(c1cc(Br)ccc1O)c1c(C(=O)O)[nH]c2ccccc12,nt,nt,18,14*,nt,nt,15*,
Cc1cc(NC(=O)COC(=O)C(Nc2ccc(C(F)(F)F)cc2Cl)C(C)C)no1 (configuration not stated),1,4203,-10,14*,17,-1,13*,
CCCN1CCc2c(sc3nc(SC)n(-c4ccccc4)c(=O)c23)C1,33*,5541,-12,0,27,11,nt,BoNT-A LC CP1=6;BoNT-F LC CP1=2;Anthrax LF CP1=5
O=C(O)c1ccccc1NS(=O)(=O)c1ccc(NNC(=S)Nc2ccc(OC(F)F)cc2)c([N+](=O)[O-])c1,0,3178,10,13*,-3,-10,3,
O=C(Nc1ccc2c(c1)OCO2)c1cc(C2CCCCN2C(=O)CCCc2ccccc2)on1 (configuration not stated),0,3678,nt,nt,0,-4,nt,
Cc1nn(C)cc1S(=O)(=O)NCc1ccccc1Cl,3,4999,8,2,9,2,nt,
Clc1ccccc1N1CCN(Cc2ccco2)CC1,2,3623,18,3,50*,17,nt,BoNT-A LC CP1=-1;BoNT-F LC CP1=-3;Anthrax LF CP1=-2
CC(C)OCCCNC(=O)c1ccc(Br)cc1,2,15661,17,-1,3,2,nt,
N#Cc1ccc(S(=O)(=O)N2CCN(CC(=O)NCC3(N4CCOCC4)CCCCC3)CC2)cc1,-3,8822,nt,nt,-3,-1,nt,
O=C(CN(Cc1ccc(F)cc1)C(=O)CCC(=O)Nc1ccccn1)NCCc1ccccc1,0,3721,41,0,1,3,nt,
CC1CN(C(=O)COc2coc(CN3CCc4ccccc4C3)cc2=O)CC(C)O1 (configuration not stated),1,4988,nt,nt,?,-4,nt,
CCn1ccnc1CN1CCN(CC=C(C)C)C(CCO)C1 (configuration not stated),4,2683,39,-2,48*,-1,nt,BoNT-A LC CP1=0;BoNT-F LC CP1=-4;Anthrax LF CP1=-1
Cc1nc(NCC2CCCO2)[nH]c(=O)c1CCC(C)C (configuration not stated),0,3064,41,-2,-7,2,nt,
CC1Nc2ccccc2C(=O)N1NC(=O)c1ccc(Br)cc1 (configuration not stated),0,4562,-17,8,-5,-9,nt,
SMILES,BoNT-A LC inh2,Autofluor counter,DUSP3 inh,SARS 3CLpro inh-1,BoNT F protease,Anthrax LF inh2,SARS 3CLpro inh-2,others
c1ccc(CSc2ncnc3c2oc2ccccc23)cc1,0,4629,nt,2,-27,-4,nt,
CCOc1cc2nc3c4ccccc4n(C)c3nc2cc1OCC,48*,2580,40,1,8,20,nt,BoNT-A LC CP1=8;BoNT-F LC CP1=0;Anthrax LF CP1=3
CC(C)n1c(N2CCCC2)nc2c1c(=O)[nH]c(=O)n2C,1,3676,40,0,-12,0,nt,
COc1ccc(-c2ncc3ccccn23)cc1OC,2,2757,15,3,-16,-8,nt,BoNT-A LC CP1=2;BoNT-F LC CP1=1;Anthrax LF CP1=3
CCOC(=O)c1c(NC(=O)CCl)sc(CN(C)C)c1-c1ccccc1,-1,4804,26,31*,-12,-8,59*,
COc1ccccc1Cn1c(=S)[nH]c2ccc(Br)cc2c1=O,2,3774,40,-5,-3,31*,nt,BoNT-A LC CP1=-1;BoNT-F LC CP1=-4;Anthrax LF CP1=-1
Cc1cc(C)n(-c2nc3ccccc3nc2N2CCN(S(=O)(=O)c3ccc4ccccc4c3)CC2)n1,34*,9467,12,2,20,25,nt,BoNT-A LC CP1=12;BoNT-F LC CP1=-3;Anthrax LF CP1=6
COc1ccc(CCNCC(O)COc2ccc(OC)cc2C(C)(C)C)cc1 (configuration not stated),-2,6182,34,-1,-9,-5,nt,
COc1ccc(S(=O)(=O)c2c(O)c3ccc(C(=O)Nc4cccc(F)c4)cc3[nH]c2=O)cc1,0,4579,-7,13*,-5,0,5,
CC(=O)n1cc(N(C(=O)CCl)c2ccc([N+](=O)[O-])cc2)c2ccccc21,nt,nt,-4,14*,nt,nt,36*,
COCc1cc(CN2CCCC(C(=O)c3cccc(C(F)(F)F)c3)C2)ccc1OC (configuration not stated),4,3106,13,-3,43*,-2,nt,BoNT-A LC CP1=-2;BoNT-F LC CP1=0;Anthrax LF CP1=-3
c1ccc(-c2cnn3c(-c4ccccc4)c(-c4ccccc4)nc3n2)cc1,37*,5602,1,5,21,21,nt,BoNT-A LC CP1=26;BoNT-F LC CP1=23;Anthrax LF CP1=11
CC(Sc1nccn1C)C(=O)Nc1ccc(C(N)=O)cc1 (configuration not stated),22,?,nt,nt,39*,2,nt,BoNT-A LC CP1=0;BoNT-F LC CP1=-5;Anthrax LF CP1=-1
O=C(CCC(=O)N1CCN(c2ccc(F)cc2)CC1)N1CCN(c2ccc(F)cc2)CC1,1,3564,-3,-3,41*,12,nt,BoNT-A LC CP1=-2;BoNT-F LC CP1=-11;Anthrax LF CP1=2
CN(C)S(=O)(=O)c1cccc(NC(=O)CSc2cccc3cccnc23)c1,1,5487,1,17*,-5,-6,35*,
